# Results as given in the supplement of paper PMC10849652.
# The full data set covers some 7,900 targets. This sample favours those with a hit. About 0.6% of all pairs of compound and target were hits. Values without a mark were called inactive.
# Compound: Cn1cc(-c2ccc3c(c2)CCN3C(=O)Cc2cccc(C(F)(F)F)c2)c2c(N)ncnc21
# Experiment: log2 fold change, soluble protein after heating vs DMSO (PISA); higher = thermal stabilisation; K562 cells, 10 uM, 30 min; active = over 0.2 and 3.5 SD of the protein, either way, in both replicates (recomputed)
# How it was run: (§1)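 Aliquots of K562 cells (2×10^6 cells/mL) treated with 10 μM compound for 30 min were heated for 3 min over 48°C-58°C. After pooling and extraction in PBS with 0.5% NP-40 at 4°C, soluble protein from a 21,000xg, 90 min spin was quantified by TMTpro 16plex LC-MS/MS with channel sums equalised. Thermal stability is expressed against control samples, from duplicates, as a log2 fold change.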
# Sequence of UniProt O76003 (O76003 whole entry, looked up): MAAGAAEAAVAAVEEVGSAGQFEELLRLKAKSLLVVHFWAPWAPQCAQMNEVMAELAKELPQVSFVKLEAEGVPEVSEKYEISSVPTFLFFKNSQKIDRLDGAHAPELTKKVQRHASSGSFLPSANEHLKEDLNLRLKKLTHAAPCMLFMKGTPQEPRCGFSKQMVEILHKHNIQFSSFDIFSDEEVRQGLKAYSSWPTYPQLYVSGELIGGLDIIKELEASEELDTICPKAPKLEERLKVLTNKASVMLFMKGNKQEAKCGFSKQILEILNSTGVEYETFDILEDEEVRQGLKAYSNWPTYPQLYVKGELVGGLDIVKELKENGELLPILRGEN
# Sequence of UniProt P30711 (P30711 whole entry, looked up): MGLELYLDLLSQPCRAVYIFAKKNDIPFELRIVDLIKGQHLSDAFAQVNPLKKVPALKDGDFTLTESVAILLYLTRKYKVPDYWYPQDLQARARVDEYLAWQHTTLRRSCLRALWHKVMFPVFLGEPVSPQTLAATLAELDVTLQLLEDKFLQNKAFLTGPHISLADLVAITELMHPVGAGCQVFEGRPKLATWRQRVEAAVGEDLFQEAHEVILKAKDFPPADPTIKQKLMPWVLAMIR
# Sequence of UniProt Q7Z4Q2 (Q7Z4Q2 whole entry, looked up): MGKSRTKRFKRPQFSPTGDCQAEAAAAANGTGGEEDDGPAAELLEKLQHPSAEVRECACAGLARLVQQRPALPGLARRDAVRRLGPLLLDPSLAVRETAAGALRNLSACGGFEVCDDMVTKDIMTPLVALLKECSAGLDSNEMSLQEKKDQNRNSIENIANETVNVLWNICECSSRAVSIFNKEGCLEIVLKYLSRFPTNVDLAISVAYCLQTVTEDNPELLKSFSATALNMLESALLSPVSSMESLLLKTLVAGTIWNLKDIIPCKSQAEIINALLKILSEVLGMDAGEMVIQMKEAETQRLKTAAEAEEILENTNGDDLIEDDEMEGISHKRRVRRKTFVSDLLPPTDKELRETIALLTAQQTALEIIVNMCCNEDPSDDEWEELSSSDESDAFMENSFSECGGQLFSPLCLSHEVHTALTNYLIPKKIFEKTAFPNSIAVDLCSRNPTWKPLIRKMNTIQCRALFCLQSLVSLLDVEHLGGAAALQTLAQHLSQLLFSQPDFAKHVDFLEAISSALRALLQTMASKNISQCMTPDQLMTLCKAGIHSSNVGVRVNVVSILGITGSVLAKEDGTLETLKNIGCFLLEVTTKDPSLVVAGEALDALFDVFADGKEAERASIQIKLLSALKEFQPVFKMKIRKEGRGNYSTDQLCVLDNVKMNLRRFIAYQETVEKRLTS
# Sequence of UniProt Q13547 (Q13547 whole entry, looked up): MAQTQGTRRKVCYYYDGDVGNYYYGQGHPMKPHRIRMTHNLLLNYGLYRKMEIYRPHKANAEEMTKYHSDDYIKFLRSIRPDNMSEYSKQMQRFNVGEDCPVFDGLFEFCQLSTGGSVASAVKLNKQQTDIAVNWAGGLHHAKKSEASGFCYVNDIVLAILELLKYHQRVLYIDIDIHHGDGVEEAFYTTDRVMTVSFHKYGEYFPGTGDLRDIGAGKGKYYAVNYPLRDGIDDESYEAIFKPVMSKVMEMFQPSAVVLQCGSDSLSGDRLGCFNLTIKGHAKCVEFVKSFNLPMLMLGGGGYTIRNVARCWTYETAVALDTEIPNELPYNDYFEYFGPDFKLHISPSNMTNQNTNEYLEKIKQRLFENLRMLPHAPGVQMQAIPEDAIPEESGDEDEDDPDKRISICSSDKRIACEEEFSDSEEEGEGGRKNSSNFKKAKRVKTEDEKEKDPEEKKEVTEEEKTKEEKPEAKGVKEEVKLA
# Sequence of UniProt P21695 (P21695 whole entry, looked up): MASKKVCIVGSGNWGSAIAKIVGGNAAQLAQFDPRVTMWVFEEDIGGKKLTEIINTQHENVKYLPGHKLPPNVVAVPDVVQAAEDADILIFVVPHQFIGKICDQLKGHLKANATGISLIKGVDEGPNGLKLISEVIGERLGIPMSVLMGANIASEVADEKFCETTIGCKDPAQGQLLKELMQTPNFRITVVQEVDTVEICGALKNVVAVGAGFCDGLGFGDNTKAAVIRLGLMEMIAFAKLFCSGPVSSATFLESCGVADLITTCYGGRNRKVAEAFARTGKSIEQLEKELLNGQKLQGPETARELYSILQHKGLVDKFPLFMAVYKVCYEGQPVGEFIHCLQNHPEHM
# Sequence of UniProt P07686 (P07686 whole entry, looked up): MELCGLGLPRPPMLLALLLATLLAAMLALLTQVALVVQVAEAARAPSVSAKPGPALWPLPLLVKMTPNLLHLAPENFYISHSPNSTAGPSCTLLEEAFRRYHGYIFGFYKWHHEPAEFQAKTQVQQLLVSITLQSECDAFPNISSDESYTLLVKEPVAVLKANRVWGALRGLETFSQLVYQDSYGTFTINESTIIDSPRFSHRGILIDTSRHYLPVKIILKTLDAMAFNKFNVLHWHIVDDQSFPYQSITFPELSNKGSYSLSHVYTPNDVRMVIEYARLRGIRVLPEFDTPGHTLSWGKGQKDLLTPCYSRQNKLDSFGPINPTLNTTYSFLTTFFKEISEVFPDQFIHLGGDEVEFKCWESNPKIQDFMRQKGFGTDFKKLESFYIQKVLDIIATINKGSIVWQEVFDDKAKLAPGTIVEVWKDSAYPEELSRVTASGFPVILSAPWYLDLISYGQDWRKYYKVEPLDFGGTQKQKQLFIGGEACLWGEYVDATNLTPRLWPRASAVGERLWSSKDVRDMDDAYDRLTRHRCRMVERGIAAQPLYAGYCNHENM
# Sequence of UniProt P13807 (P13807 whole entry, looked up): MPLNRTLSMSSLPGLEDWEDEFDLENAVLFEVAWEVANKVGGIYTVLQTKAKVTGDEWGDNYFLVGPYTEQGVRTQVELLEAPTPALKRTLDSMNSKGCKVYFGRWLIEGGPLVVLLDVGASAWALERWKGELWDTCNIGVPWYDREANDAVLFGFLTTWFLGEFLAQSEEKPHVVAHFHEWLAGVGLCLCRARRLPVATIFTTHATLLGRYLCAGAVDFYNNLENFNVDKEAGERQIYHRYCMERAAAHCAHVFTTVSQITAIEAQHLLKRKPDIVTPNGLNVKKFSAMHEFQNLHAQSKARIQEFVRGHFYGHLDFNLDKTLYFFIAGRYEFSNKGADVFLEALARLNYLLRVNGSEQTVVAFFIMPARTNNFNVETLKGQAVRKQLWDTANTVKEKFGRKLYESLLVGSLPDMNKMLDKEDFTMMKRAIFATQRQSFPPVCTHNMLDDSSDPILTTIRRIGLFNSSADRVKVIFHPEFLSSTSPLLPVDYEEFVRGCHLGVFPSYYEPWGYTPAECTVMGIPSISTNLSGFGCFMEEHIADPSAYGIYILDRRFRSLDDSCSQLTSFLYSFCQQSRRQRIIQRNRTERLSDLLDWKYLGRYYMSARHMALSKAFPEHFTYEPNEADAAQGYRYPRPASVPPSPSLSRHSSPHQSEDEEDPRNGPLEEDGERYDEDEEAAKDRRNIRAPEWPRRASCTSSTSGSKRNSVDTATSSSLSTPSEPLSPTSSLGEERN
# Sequence of UniProt Q02790 (Q02790 whole entry, looked up): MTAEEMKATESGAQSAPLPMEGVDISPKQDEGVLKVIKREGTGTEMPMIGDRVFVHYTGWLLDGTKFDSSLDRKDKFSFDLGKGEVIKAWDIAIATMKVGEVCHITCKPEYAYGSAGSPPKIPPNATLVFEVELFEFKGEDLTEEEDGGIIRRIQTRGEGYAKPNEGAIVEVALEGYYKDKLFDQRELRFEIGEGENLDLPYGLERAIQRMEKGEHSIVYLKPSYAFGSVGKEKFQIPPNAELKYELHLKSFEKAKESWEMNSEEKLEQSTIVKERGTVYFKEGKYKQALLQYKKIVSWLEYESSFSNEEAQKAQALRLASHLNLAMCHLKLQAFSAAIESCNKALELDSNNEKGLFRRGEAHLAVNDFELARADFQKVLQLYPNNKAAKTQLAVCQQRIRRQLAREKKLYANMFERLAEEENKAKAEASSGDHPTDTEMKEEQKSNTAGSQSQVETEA
# Sequence of UniProt Q8NB37 (Q8NB37 whole entry, looked up): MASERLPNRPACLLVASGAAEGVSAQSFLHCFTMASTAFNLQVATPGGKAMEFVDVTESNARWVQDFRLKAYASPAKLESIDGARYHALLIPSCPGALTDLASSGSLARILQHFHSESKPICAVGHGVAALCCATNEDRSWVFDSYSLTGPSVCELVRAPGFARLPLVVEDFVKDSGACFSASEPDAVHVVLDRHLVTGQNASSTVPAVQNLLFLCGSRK
# Sequence of UniProt Q00688 (Q00688 whole entry, looked up): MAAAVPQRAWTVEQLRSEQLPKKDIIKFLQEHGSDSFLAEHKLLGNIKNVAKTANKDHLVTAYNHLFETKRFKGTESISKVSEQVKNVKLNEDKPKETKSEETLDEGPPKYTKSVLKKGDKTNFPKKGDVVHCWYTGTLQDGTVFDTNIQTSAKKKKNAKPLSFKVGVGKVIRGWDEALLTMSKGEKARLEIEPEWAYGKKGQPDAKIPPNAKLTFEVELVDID
# Sequence of UniProt Q9UK97 (Q9UK97 whole entry, looked up): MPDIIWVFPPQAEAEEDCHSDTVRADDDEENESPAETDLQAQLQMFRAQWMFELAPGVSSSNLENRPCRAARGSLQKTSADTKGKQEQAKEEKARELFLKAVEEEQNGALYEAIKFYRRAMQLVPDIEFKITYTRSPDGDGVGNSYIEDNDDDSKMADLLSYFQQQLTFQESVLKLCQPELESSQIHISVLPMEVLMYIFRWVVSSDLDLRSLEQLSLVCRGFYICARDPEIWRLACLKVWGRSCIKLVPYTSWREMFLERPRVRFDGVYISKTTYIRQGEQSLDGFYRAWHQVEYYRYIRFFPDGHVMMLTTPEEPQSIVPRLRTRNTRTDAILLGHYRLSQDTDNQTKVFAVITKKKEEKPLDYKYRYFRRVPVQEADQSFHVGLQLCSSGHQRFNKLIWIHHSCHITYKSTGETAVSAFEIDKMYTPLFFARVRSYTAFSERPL
# Sequence of UniProt P09211 (P09211 whole entry, looked up): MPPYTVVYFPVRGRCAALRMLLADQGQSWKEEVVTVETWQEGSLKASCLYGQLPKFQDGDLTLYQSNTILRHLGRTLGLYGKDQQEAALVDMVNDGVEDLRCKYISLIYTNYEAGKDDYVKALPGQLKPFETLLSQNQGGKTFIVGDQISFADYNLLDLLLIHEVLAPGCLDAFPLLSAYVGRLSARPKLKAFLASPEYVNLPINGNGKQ
row,Target,log2 fold change
1,GABPA (UniProt Q06546),0.048
2,FRA10AC1 isoform 3 (UniProt Q70Z53),-0.076
3,GINS2 (UniProt Q9Y248),-0.057
4,GNAS (UniProt Q5JWF2),0.029
5,GYS1 (UniProt P13807),-0.266
6,HEXB (UniProt P07686),0.021
7,HDAC1 (UniProt Q13547),-0.002
8,FKBP4 (UniProt Q02790),0.033
9,GATD1 (UniProt Q8NB37),0.046
10,GSTT1 (UniProt P30711),0.014
11,HDAC10 (UniProt Q969S8),0.071
12,GPD1 (UniProt P21695),0.238
13,HDAC2 (UniProt Q92769),-0.01
14,FKBP3 (UniProt Q00688),-0.006
15,HDAC7 isoform 5 (UniProt Q8WUI4),0.026
16,FBXO9 (UniProt Q9UK97),-0.236
17,GOPC (UniProt Q9HD26),-0.005
18,GNL3 (UniProt Q9BVP2),0.069

row,Target,log2 fold change
1,GIGYF2 (UniProt Q6Y7W6),0.054
2,GSTP1 (UniProt P09211),0.032
3,GNL1 (UniProt P36915),0.047
4,GTF3A (UniProt Q92664),0.023
5,GEMIN2 (UniProt O14893),-0.039
6,FUT8 (UniProt Q9BYC5),-0.276
7,GLCCI1 (UniProt Q86VQ1),0.03
8,FAT1 (UniProt Q14517),0.009
9,GLRX3 (UniProt O76003),-0.015
10,IFRD1 (UniProt O00458),-0.011
11,IDI1 isoform 2 (UniProt Q13907),0.096
12,HEATR3 (UniProt Q7Z4Q2),-0.008
13,GABARAPL2 (UniProt P60520),0.046
14,GTPBP6 (UniProt O43824),0.057
15,GCLM (UniProt P48507),0.042
16,GTF2A2 (UniProt P52657),0.056
17,FASTKD1 (UniProt Q53R41),0.217

# Compound: Cn1cc(-c2ccc3nnc(C(F)(F)c4ccc5ncccc5c4)n3n2)cn1
# Experiment: as above
# How it was run: as §1
row,Target,log2 fold change
1,GABPA (UniProt Q06546),0.111
2,GINS2 (UniProt Q9Y248),-0.111
3,GNAS (UniProt Q5JWF2),0.031
4,GYS1 (UniProt P13807),-0.139
5,HEXB (UniProt P07686),0.01
6,HDAC1 (UniProt Q13547),-0.009
7,FKBP4 (UniProt Q02790),-0.002
8,GATD1 (UniProt Q8NB37),0.015
9,GSTT1 (UniProt P30711),0.043
10,HDAC10 (UniProt Q969S8),0.001
11,GPD1 (UniProt P21695),0.163
12,HDAC2 (UniProt Q92769),-0.001
13,FKBP3 (UniProt Q00688),0.021
14,HDAC7 isoform 5 (UniProt Q8WUI4),-0.021
15,FBXO9 (UniProt Q9UK97),-0.093
16,GOPC (UniProt Q9HD26),-0.02

row,Target,log2 fold change
1,GIGYF2 (UniProt Q6Y7W6),-0.025
2,GSTP1 (UniProt P09211),0.038
3,GNL1 (UniProt P36915),-0.03
4,GEMIN2 (UniProt O14893),-0.095
5,FUT8 (UniProt Q9BYC5),0.022
6,GLCCI1 (UniProt Q86VQ1),-0.175
7,FAT1 (UniProt Q14517),-0.052
8,GLRX3 (UniProt O76003),-0.014
9,IFRD1 (UniProt O00458),-0.005
10,IDI1 isoform 2 (UniProt Q13907),-0.012
11,HEATR3 (UniProt Q7Z4Q2),0.138
12,GABARAPL2 (UniProt P60520),0.279
13,GTPBP6 (UniProt O43824),0.042
14,GCLM (UniProt P48507),-0.051
15,GTF2A2 (UniProt P52657),0.104
16,FASTKD1 (UniProt Q53R41),-0.064

# Compound: Cn1cncc1[C@@](N)(c1ccc(Cl)cc1)c1ccc2c(c1)c(-c1cccc(Cl)c1)cc(=O)n2C [tipifarnib]
# Experiment: as above
# How it was run: as §1
row,Target,log2 fold change
1,GABPA (UniProt Q06546),-0.149
2,FRA10AC1 isoform 3 (UniProt Q70Z53),-0.055
3,GINS2 (UniProt Q9Y248),-0.064
4,GNAS (UniProt Q5JWF2),0.005
5,GYS1 (UniProt P13807),0.147
6,HEXB (UniProt P07686),0.026
7,HDAC1 (UniProt Q13547),-0.078
8,FKBP4 (UniProt Q02790),-0.092
9,GATD1 (UniProt Q8NB37),0.029
10,GSTT1 (UniProt P30711),-0.065
11,HDAC10 (UniProt Q969S8),0.046
12,GPD1 (UniProt P21695),0.057
13,HDAC2 (UniProt Q92769),0.027
14,FKBP3 (UniProt Q00688),-0.01
15,HDAC7 isoform 5 (UniProt Q8WUI4),0.093
16,FBXO9 (UniProt Q9UK97),-0.088

row,Target,log2 fold change
1,GOPC (UniProt Q9HD26),0.127
2,GIGYF2 (UniProt Q6Y7W6),-0.119
3,GSTP1 (UniProt P09211),-0.007
4,GNL1 (UniProt P36915),-0.152
5,GTF3A (UniProt Q92664),-0.12
6,GEMIN2 (UniProt O14893),0.08
7,GLCCI1 (UniProt Q86VQ1),0.075
8,FAT1 (UniProt Q14517),0.077
9,GLRX3 (UniProt O76003),-0.082
10,IFRD1 (UniProt O00458),0.001
11,IDI1 isoform 2 (UniProt Q13907),0.018
12,HEATR3 (UniProt Q7Z4Q2),-0.011
13,GABARAPL2 (UniProt P60520),-0.003
14,GCLM (UniProt P48507),-0.133
15,GTF2A2 (UniProt P52657),-0.028
